Source: PubChem BioAssay
Calls of active or inactive are those of the source.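 How the source made its calls: active means primary screen active and over 50% activation in each of two duplicate runs; inactive means the rest.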

test system: transient receptor potential cation channel C4 beta (TRPC4), mouse; assay: activators of mouse TRPC4 channel, confirmation, cell-based, second round, Fluo4, HEK293 TRPC4beta/mu-opioid, 1 µM (AID 2461); details: Fluo4 calcium fluorescence, at 1 µM; hits give high values;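 on activation: 0% = wells without test compound as baseline of integrated fluorescence ratio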

Row | SMILES | outcome | activation
1 | NC1=NC2(CCN(Cc3ccccc3)CC2)n2c(nc3ccccc32)N1 | inactive | 
2 | COc1ccc(CN2CCC(N(CCc3ccccc3)Cc3ccccc3)CC2)c(OC)c1 | inactive | 
3 | CCc1ccc(C(=O)c2cnc3ccc(OC)cc3c2N2CCN(CC)CC2)cc1 | inactive | 
4 | S=C(NCCc1cnc[nH]1)NC1CCCC1 |  | 135% (active)
5 | O=C(NCc1ccccc1)C1=C[C@H](c2ccccc2)C[C@H](OCc2ccc(CO)cc2)O1 | inactive | 
6 | Cc1ccc(OCC(=O)N(C)CCc2ccccn2)cc1 | inactive | 
7 | CC(C)(C)C(=O)/C=c1\s/c(=C\c2ccc(-c3ccc([N+](=O)[O-])cc3)o2)c(=O)n1CC(=O)NC(N)=O | inactive | 
8 | NC(=O)C1CCCN(CCc2ccccc2)C1 (centres undefined) |  | 133% (active)
9 | Cc1cc2nc3s/c(=C/c4ccc(-c5ccccc5C(=O)O)o4)c(=O)n3c2cc1C | inactive | 
10 | COc1ccc(CNCc2cn(-c3cccc(F)c3)nc2-c2ccc(C)o2)cc1 | inactive | 
11 | CN(C)C(CNc1ccc(C(F)(F)F)cn1)c1ccccc1 (centres undefined) | inactive | 
12 | CN(C)C(CNC(=O)c1cccc(S(=O)(=O)N(C)C)c1)c1ccccc1 (centres undefined) | inactive | 
13 | CCCc1c(O)nc(SCCN(CC)CC)[nH]c1=O |  | 82% (active)
14 | CCC(=O)N1CCc2cc(Br)cc(S(=O)(=O)NCCCN(CC)Cc3ccccc3)c21 |  | 153% (active)
15 | Cc1ccc(Cn2c(SCCN3CCCCC3)nc3c2c(=O)n(C)c(=O)n3C)cc1 | inactive | 
16 | O=C(O)C1C2C=CC(C2)C1C(=O)N1CCN(C/C=C/c2ccccc2)CC1 (centres undefined) | inactive | 
17 | COc1ccc(C)c(NC(=O)NCCc2cnc[nH]2)c1 | inactive | 
18 | OCCC1CN(Cc2ccccc2-c2ccco2)CCN1Cc1ccccc1 (centres undefined) | inactive | 
19 | COc1ccc(CCN(C)C(=O)C2CCCN(C3CCN(Cc4ccccc4)CC3)C2)cc1OC (centres undefined) |  | 64% (active)
20 | CCOc1ccc(S(=O)(=O)Nc2cccc(C(=O)NCC(c3ccccc3)N(C)C)c2)cc1 (centres undefined) | inactive | 

Row | SMILES | outcome | activation
21 | Cc1cc(C)cc(NC(=S)N2CCN(c3ncc(C(F)(F)F)cc3Cl)CC2)c1 | inactive | 
22 | COc1ccc(C(CNC(=O)c2cccc(Br)c2)N2CCCC2)cc1 (centres undefined) | inactive | 
23 | CC(C)n1cnc2c(N(C)c3ccccc3)nc(N(CCN(C)C)Cc3ccccc3)nc21 | inactive | 
24 | Cc1cccn2c(CNCCc3ccccn3)c(C(=O)N3CCOCC3)nc12 |  | 55% (active)
25 | Cc1ccc(C)c(-n2cc(CNCCCn3cccn3)c(-c3ccccc3)n2)c1 |  | 129% (active)
26 | Cc1csc2c(N3CCN(C(=O)Nc4ccc(OC(F)(F)F)cc4)CC3)ncnc12 | inactive | 
27 | CN(CCc1ccccn1)C(=S)Nc1cccc(S(=O)(=O)N(C)C)c1 | inactive | 
28 | Cc1ccc(NC(=S)NC2CC3CCC(C2)N3Cc2ccco2)c(C)c1 (centres undefined) | inactive | 
29 | COc1cc2c(cc1OC)C(C)N(C(=O)C(NC(=O)c1ccccc1)C(C)C)CC2 (centres undefined) | inactive | 
30 | O=C(NC1CC1)C1=C[C@H](c2csc3ccccc23)C[C@H](OCc2ccc(CO)cc2)O1 | inactive | 
31 | Clc1ccc2nc(N3CCNCC3)nc(-c3ccccc3)c2c1 | inactive | 
32 | COc1ccc(C(CNC(=O)/C=C/c2c(Cl)nc3ccccn23)N(C)C)cc1 (centres undefined) |  | 153% (active)
33 | CC(=O)n1cc([C@H]2C=C(C(=O)NCc3ccccc3)O[C@@H](OCc3ccc(CO)cc3)C2)c2ccccc21 | inactive | 
34 | CCCn1ncc(CN2CCC(n3nccc3NC(=O)CCc3ccccc3)CC2)c1C |  | 115% (active)
35 | CC(=O)NC(CC(=O)NCC(c1ccco1)N(C)C)c1ccccc1 (centres undefined) |  | 78% (active)
36 | COc1ccc(C(=O)NNC(=S)NC(=O)c2cccs2)cc1 | inactive | 
37 | COCCn1nnnc1C(c1cc2ccc(OC)cc2[nH]c1=O)N1CCN(C2CCCCC2)CC1 (centres undefined) | inactive | 
38 | O=C(c1sc2ccccc2c1Cl)N(Cc1ccccc1)C1CCS(=O)(=O)C1 (centres undefined) | inactive | 
39 | O=c1c(Cc2ccc(F)cc2)c(O)ccn1CCc1cnc[nH]1 | inactive | 
